Reference: PubChem BioAssay (Tox21)
Where “and” joins values, the source holds several entries; their conditions need not be identical. Identical values can stand only once. Results filed as inconclusive are left out. Entries that show only a call come without a potency. Some structures have more than one record in an assay (separate samples or runs), and their calls can disagree. Calls of active or inactive are those of the source. Calls come from the whole dose curve; as a rule, active = well fitted curve in the direction sought with a large enough effect in the repeat runs; inconclusive = weak or mixed curves; inactive = no such curve, though single readings can be large; an effect the other way counts as inactive or inconclusive.

How the values were obtained:
[1] = qHTS RealTime-Glo MT Cell Viability Assay in HepG2 cells - 40 hour (AID 1224870); note: nearly all actives have a fitted effect of over 50% in size
How it was run: (§1)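 HepG2 cells mixed with RealTime-Glo MT reagents (NanoLuc plus cell-permeant prosubstrate) were seeded at 600 cells/well, incubated 5 h at 37 C/5% CO2, then pinned with compounds in DMSO; nonlytic luminescence tracked viability during 40 h treatment.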

[2] = A CellTox Green Cytotoxicity Assay to monitor cytotoxicity in HEK293 cells - 40 hour (AID 1224871); note: nearly all actives have a fitted effect of over 45% in size; note: potency is the fitted concentration of half-maximal effect
How it was run: (§2)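 Cells (HEK293, 600/well) and dye reagent are dispensed together. After 5 h at 37 C, 23 nL compound is pinned in. Plates stay at 37 C for 40 h with fluorescence read at 0h, 8h, 16h, 24h, 32h and 40h.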

[3] = qHTS RealTime-Glo MT Cell Viability Assay in HepG2 cells - 8 hour (AID 1224873); note: nearly all actives have a fitted effect of over 55% in size
How it was run: as §1

[4] = qHTS RealTime-Glo MT Cell Viability Assay in HEK293 cells - 40 hour (AID 1224874); details: RealTime-Glo luminescence; max response: stronger effect = lower value; note: nearly all actives have a fitted effect of over 50% in size
How it was run: (§3)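 Real-time viability in HEK293: signal arises when living cells convert a prosubstrate for NanoLuc in the medium, so luminescence tracks viable cell number. Compound (23 nL, DMSO) added 5 h post-seeding; kinetic reads at 0–40 h, 37 C.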

[5] = A CellTox Green Cytotoxicity Assay to monitor cytotoxicity in HEK293 cells - 24 hour (AID 1224875); note: series mostly up to about 77 µM; nearly all actives have a fitted effect of over 45% in size
How it was run: as §2

[6] = A CellTox Green Cytotoxicity Assay to monitor cytotoxicity in HepG2 cells - 16 hour (AID 1224876); note: nearly all actives have a fitted effect of over 45% in size
How it was run: (§4)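 Cells and non-lytic dye reagent are dispensed together (600 HepG2 cells/well) and incubated 5 h before DMSO compound transfer. Kinetic fluorescence is then recorded in the same wells during 40 h at 37 C.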

[7] = qHTS RealTime-Glo MT Cell Viability Assay in HepG2 cells - 32 hour (AID 1224877); note: nearly all actives have a fitted effect of over 55% in size
How it was run: (§5)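 Compound treatment began 5 h after plating HepG2 cells (600/well) with NanoLuc luciferase and prosubstrate. Plates stayed at 37 C for 40 h; luminescence was captured at six time points, 0 h through 40 h.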

[8] = A CellTox Green Cytotoxicity Assay to monitor cytotoxicity in HepG2 cells - 24 hour (AID 1224878); note: nearly all actives have a fitted effect of over 45% in size
How it was run: as §4

[9] = A CellTox Green Cytotoxicity Assay to monitor cytotoxicity in HepG2 cells - 40 hour (AID 1224879); note: nearly all actives have a fitted effect of over 40% in size; note: potency is the fitted concentration of half-maximal effect
How it was run: as §4

[10] = qHTS RealTime-Glo MT Cell Viability Assay in HEK293 cells - 0 hour (AID 1224880)
How it was run: as §3

[11] = A CellTox Green Cytotoxicity Assay to monitor cytotoxicity in HEK293 cells - 32 hour (AID 1224881); note: nearly all actives have a fitted effect of over 40% in size; note: potency is the fitted concentration of half-maximal effect
How it was run: as §2

[12] = A CellTox Green Cytotoxicity Assay to monitor cytotoxicity in HepG2 cells - 0 hour (AID 1224882); note: nearly all actives have a fitted effect of over 35% in size
How it was run: as §4

[13] = A CellTox Green Cytotoxicity Assay to monitor cytotoxicity in HepG2 cells - 32 hour (AID 1224883); note: nearly all actives have a fitted effect of over 50% in size; note: potency is the fitted concentration of half-maximal effect
How it was run: as §4

[14] = A CellTox Green Cytotoxicity Assay to monitor cytotoxicity in HEK293 cells - 8 hour (AID 1224884); note: nearly all actives have a fitted effect of over 35% in size
How it was run: as §2

[15] = qHTS RealTime-Glo MT Cell Viability Assay in HepG2 cells - 16 hour (AID 1224885); note: nearly all actives have a fitted effect of over 50% in size
How it was run: as §5

[16] = qHTS RealTime-Glo MT Cell Viability Assay in HEK293 cells - 24 hour (AID 1224886)
How it was run: (§6)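 Quantitative high-throughput screen of the Tox21 10K library in HEK293: cells and RealTime-Glo reagents plated together, compound added at 5 h, luminescence monitored through 40 h at 37 C.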

[17] = A CellTox Green Cytotoxicity Assay to monitor cytotoxicity in HEK293 cells - 16 hour (AID 1224888); note: nearly all actives have a fitted effect of over 35% in size
How it was run: as §2

[18] = qHTS RealTime-Glo MT Cell Viability Assay in HepG2 cells - 0 hour (AID 1224889); note: nearly all actives have a fitted effect of over 50% in size
How it was run: as §5

[19] = qHTS RealTime-Glo MT Cell Viability Assay in HEK293 cells - 16 hour (AID 1224872)
How it was run: as §6

[20] = qHTS RealTime-Glo MT Cell Viability Assay in HEK293 cells - 8 hour (AID 1224887)
How it was run: as §3

SMILES | Potency [1] | Potency [2] | Potency [3] | max response [4] | Potency [5] | Potency [6] | Potency [7] | Potency [8] | Potency [9] | Potency [10] | Potency [11] | Potency [12] | Potency [13] | Potency [14] | Potency [15] | Potency [16] | Potency [17] | Potency [18] | Potency [19] | Potency [20]
Cc1ncc[nH]1 | inactive | inactive | inactive | 3.53% (inactive) and 2.93% (inactive) | inactive | inactive | inactive | inactive | inactive | inactive | inactive | inactive | inactive | inactive | inactive | inactive | inactive | inactive |  | 
CCC(C)c1ccccc1O (centres undefined) | inactive | 34.4 µM (active) |  | -13% (inactive) and 2.84% (inactive) |  | inactive | inactive | inactive | 48.6 µM (active) | inactive | 38.6 µM (active) | inactive | 48.6 µM (active) | inactive | inactive | inactive |  | inactive | inactive | inactive
COc1c(Cl)c(Cl)c(Cl)c(Cl)c1Cl | inactive | inactive |  |  | inactive | inactive | inactive | inactive | inactive | inactive | inactive | inactive | inactive | inactive | inactive | inactive | inactive | inactive | inactive | 
CCCCC(CC)COP(=O)(OCC(CC)CCCC)OCC(CC)CCCC (centres undefined) | inactive | inactive |  | -14.5% (inactive) | inactive |  | inactive | inactive | inactive | inactive | inactive | inactive | inactive | inactive | inactive | inactive | inactive | inactive | inactive | inactive
O=S(=O)(O)c1ccc(O)cc1 | inactive | inactive | inactive | 9.46% (inactive) and 3.12% (inactive) | inactive | inactive | inactive | inactive | inactive | inactive | inactive | inactive | inactive | inactive | inactive | inactive | inactive | inactive |  | inactive
Cc1ccc(C)c(O)c1C | inactive | inactive |  |  | inactive | inactive | inactive | inactive | inactive | inactive | inactive | inactive | inactive | inactive | inactive | inactive | inactive | inactive | inactive | inactive
CC(C)=CCCC(C)CCO (centres undefined) | inactive | inactive |  | -3.95% (inactive) and 4.54% (inactive) | inactive |  | inactive |  | inactive | inactive | inactive | inactive | inactive | inactive | inactive | inactive | inactive | inactive | inactive | inactive
Cc1cccc(N(C)C(=S)Oc2ccc3ccccc3c2)c1 | inactive | inactive | inactive | -21.9% (inactive) and -0.992% (inactive) | inactive | inactive | inactive |  | inactive | inactive | inactive | inactive | inactive | inactive | inactive | inactive | inactive | inactive |  | 
CCOC(=O)C(C#N)=C(c1ccccc1)c1ccccc1 | inactive | inactive |  | -18.4% (inactive) and -13.3% (inactive) | inactive | inactive | inactive |  | inactive | inactive | inactive | inactive | inactive | inactive | inactive | inactive | inactive | inactive | inactive | 
c1ccc2cc(Nc3ccc(Nc4ccc5ccccc5c4)cc3)ccc2c1 | inactive | inactive |  | 5.1% (inactive) and 1.69% (inactive) | inactive |  | inactive |  | inactive and 12.3 µM (active) | inactive | inactive | inactive | inactive | inactive | inactive | inactive | inactive | inactive | inactive | 
COc1ccccc1/C=C/C=O | inactive | inactive |  |  | inactive | inactive | inactive |  | inactive | inactive | inactive | inactive | inactive | inactive | inactive |  | inactive | inactive | inactive | 
C=CC(C)(CCC=C(C)C)OC(C)=O (centres undefined) | inactive | inactive |  |  | inactive | inactive | inactive | inactive | inactive | inactive | inactive | inactive | inactive | inactive | inactive | inactive | inactive | inactive | inactive | inactive
CCCCCCCCCCCO | inactive | inactive | inactive | -2.32% (inactive) and 0.908% (inactive) | inactive |  | inactive | inactive | inactive | inactive | inactive | inactive | inactive | inactive | inactive | inactive | inactive | inactive |  | 
